# Laboratory results taken from ChEMBL document CHEMBL3988442, “University of Dundee, Small-Polar-MMV Screening Library” (2021).
# Hit rate of the full screen: of about 48,000 compounds, about 13,000 (27%) showed an effect of 50% or more. Some of the results follow.
# Test system: Wolbachia pipientis
# Experiment: Anti-Wolbachia Cell-Based Screen
# Format: functional
# Set-up: scale not given: in the data most compounds retested in dose-response had high values
# Conditions: 5 µM
row,Compound,Percent Effect
1,O=C(CS(=O)(=O)c1ccccc1Cl)NC1CCCCNC1=O (stereo not drawn),7.591%
2,Cc1ccccc1C(=O)N1CCN(c2ccc(-n3cncn3)nn2)CC1,17.86%
3,CCCNC(=O)Cn1cc(-c2ccccc2)cn1,1.367%
4,Cl.c1cnc2c(c1)cc([C@@H]1CCCO1)n2CCN1CCCCC1,85.05%
5,COc1cccc(NC(=O)CC2Cn3ncnc3NC2=O)c1 (stereo not drawn),110.1%
6,Cc1nccc(N2C[C@H](NC(=O)CNS(C)(=O)=O)[C@@H](C3CC3)C2)n1,-1.379%
7,CC1(C)CN=C(N2CCN(CCCN3CCOCC3)CC2)S1,99.8%
8,CC[C@@H](C)[C@@H](N)C(=O)Nc1cccc(-c2cnc(N)nc2)c1,118.7%
9,Cc1ccc(C(N)=O)cc1NCCOc1cccc(C#N)c1,-8.652%
10,CCNc1ncc(CN2C[C@@H](CN3CCC(CO)CC3)[C@@H](CO)C2)cn1,12.05%
11,O=C(N1CCCC(n2cncn2)C1)C1(c2ccc(Cl)cc2)CCC1 (stereo not drawn),129.1%
12,CN(C)C[C@H]1C[C@H](CO)CN(C(=O)c2cc(S(N)(=O)=O)ccc2F)C1,-6.33%
13,Cn1cc(C(=O)N2CCC(c3nccn3Cc3ccncc3)CC2)cn1,-25.63%
14,O=C(CCc1ccccc1)N1CCn2cc(Cn3cncn3)nc2C1,-11.69%
15,Cc1ccc(C)c2c(O)cc(CN3CCNC(=O)C3C)nc12 (stereo not drawn),-11.58%
16,CSCC(=O)N(C)Cc1noc(-c2ccccc2)n1,108.1%
17,CC1CCN(C(=O)Cn2cc(I)cn2)CC1,2.364%
18,COCCN(Cc1ccc(F)cc1Cl)C(=O)c1cc[n+]([O-])cc1,-5.927%
19,Cc1cnc(N2CCC3(CC2)CC(NC(=O)N(C)C)CO3)nc1 (stereo not drawn),3.12%
20,Cl.Cn1nc(C2CCN(C(=O)Cc3cccc(F)c3)CC2)c2cccnc21,-4.432%
21,Cc1nc(CN2CCCC(N(C)Cc3cscn3)C2)no1 (stereo not drawn),2.968%
22,Cc1ccc(C(=O)N2CCO[C@H]3[C@H](OCCN(C)C)CC[C@@H]32)cn1,110.3%
23,CC(=O)N1CCOCC(Cc2ccc3c(ccn3C(C)=O)c2)C1 (stereo not drawn),130%
24,O=C(NCCOc1ccc(C(F)(F)F)cn1)c1ccoc1,0.7109%

row,Compound,Percent Effect
1,CCc1ccc(CN2CCN(CCOC)[C@@H]3CS(=O)(=O)C[C@@H]32)cc1,-8.66%
2,Cn1cc(CCC(=O)N2C[C@H]3CC[C@@H]2CN(Cc2ccccc2)C3)cn1,-15.29%
3,CN(Cc1ccco1)C(=O)Nc1ccc(=O)n(C)c1,2.905%
4,Cc1cc(C(=O)N2C[C@H](c3ccccc3)[C@@H](N)C2)c2ccc(F)cc2n1,109.4%
5,Cn1ccc(C(=O)N2CCC(Cc3cnc4[nH]ccc4c3)CC2)n1,-9.979%
6,CC1(C)CC(N(Cc2ccccc2)Cc2cccnc2)CC(C)(C)N1.O=C(O)CC(O)(CC(=O)O)C(=O)O,31.11%
7,CC1COc2ccccc2N1C(=O)CCc1cscn1 (stereo not drawn),-5.764%
8,COCC1CN(C(=O)COc2ccccc2)Cc2cn(C)nc21.O=C(O)C(F)(F)F (stereo not drawn),-8.714%
9,N#Cc1cccc(C(=O)N2CC[C@H]3[C@H]2CCN3CC2CCOCC2)c1.O=C(O)C(F)(F)F,-18.46%
10,CCN(CC)C1CCN(C(=O)NCc2nncn2CC)CC1,7.856%
11,CN(C)C(=O)NCc1cc2n(n1)CCCN(CC1CCCNC1)C2 (stereo not drawn),-1.604%
12,COCCN(Cc1cccc(O)c1)Cc1ccccc1F,0.04507%
13,COC(=O)c1ccc2ccn(CC3CCCCO3)c(=O)c2c1 (stereo not drawn),-39.6%
14,CCNC(=O)N1CCC(NC(=O)NCCc2ccc(C)cc2C)C1 (stereo not drawn),5.947%
15,CCOc1ncccc1C(=O)N1CCCC1Cn1cc(C)cn1 (stereo not drawn),90.55%
16,CN(C)CCN1C[C@@H]2CN(C(=O)C3CCOC3)C[C@@H]2C1=O.O=C(O)C(F)(F)F (stereo partly drawn),-5.233%
17,Cc1nnc([C@@H]2CC[C@@H]3[C@@H](CCN3C3CCC3)O2)o1,107.1%
18,CN(c1ccc(C(N)=O)nn1)C1CCC1,4.967%
19,Cn1nc(COCC2CC2)c2c1CN(C(=O)c1ccno1)CC2.O=C(O)C(F)(F)F,-4.068%
20,NC(=O)C1CCN(C(=O)NCc2ccc3c(c2)OCCO3)CC1,2.129%
21,CN(C)C(=O)CCS(=O)(=O)Cc1ccn(-c2cccc(F)c2)n1,-10.5%
22,O=C(c1ccco1)N1CCN(Cc2nc(C3CC3)no2)CC1,-17.27%
23,CC(C)c1cc(C(=O)N2CCC3(CC2)c2ccccc2[C@@H](N)[C@@H]3O)cs1,119.3%
24,CC(C)NC[C@@]1(COc2ccccc2)C[C@@H](O)[C@@H](O)C1.Cl,3.998%
